From PubChem BioAssay (NCATS)
Results filed as inconclusive are left out. Activity calls are given as the source filed them. Calls follow the shape of the dose curve; as a rule, active = well fitted activation curve with a large enough effect; inconclusive = small, poorly fitted or top-dose-only effect; inactive = no such curve, though single readings can be large or run the other way.

The compounds below were run against Cellular tumor antigen p53 (Homo sapiens) (UniProt P04637) (assay: Primary qHTS for small molecule compounds that upregulate eGFP-tagged delta133p53alpha (in N-terminal) cells. (AID 2060322; also: nearly all actives have a fitted effect of over 75% in size;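 as to activation: series mostly up to about 56 µM; 0% = DMSO vehicle and 100% = reference activator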)). Conditions: NCI-H358 eGFP-delta133p53alpha fluorescence, 24 h; activation: stronger effect = higher value.
How it was run: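 NCI-H358 cells pre-induced 24 h with 10 ng/ml doxycycline to express N-terminal eGFP-delta133p53alpha, then dosed 24 h at 37C without doxycycline; fixed, Hoechst-stained, GFP intensity by laser scanning cytometry, normalized to DMSO (0%) and 57.5 uM 5-azacytidine (100%).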
Potency is read from the fitted curve at half-maximal effect.

Cellular tumor antigen p53 (Homo sapiens), sequence (P04637 whole entry, looked up): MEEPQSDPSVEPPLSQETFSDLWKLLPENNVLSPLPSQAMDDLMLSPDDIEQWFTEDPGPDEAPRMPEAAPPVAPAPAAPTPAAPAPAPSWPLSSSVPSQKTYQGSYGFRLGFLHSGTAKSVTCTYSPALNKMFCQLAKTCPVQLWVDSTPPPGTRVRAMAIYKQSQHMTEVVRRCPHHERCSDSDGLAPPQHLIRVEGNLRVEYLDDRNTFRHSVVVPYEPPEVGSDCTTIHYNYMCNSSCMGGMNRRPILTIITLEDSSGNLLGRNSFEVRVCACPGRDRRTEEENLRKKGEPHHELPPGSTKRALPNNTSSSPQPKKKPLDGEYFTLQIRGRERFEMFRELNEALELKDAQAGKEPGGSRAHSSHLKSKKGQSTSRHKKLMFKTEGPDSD

Compound | activation | Potency
C=C(C)C1CCC2(C(=O)O)CCC3(C(=O)O)C(CCC4C5(C)CCC(O)C(C)(C(=O)O)C5CCC43C)C12 (centres undefined) | -3.82% (inactive) | –
COC(=O)[C@]1(C)CCC[C@@]2(C)C(=O)CC[C@H]3C(=O)C=C(CC[C@@H]21)C3O (some centres undefined) | 1.53% (inactive) | –
CC(=O)OC1CCC2(C)C(CCC3(C)C2CC=C2C4C(C)C(C)CCC4(C)CCC23C)C1(C)C(=O)O (centres undefined) | -6.11% (inactive) | –
COc1ccc(C[C@H]2COC(=O)[C@@H]2Cc2ccc(O[C@@H]3O[C@H](CO)[C@@H](O)[C@H](O)[C@H]3O)c(OC)c2)cc1OC | 15.2% (inactive) | –
COc1ccc(/C=C/C(=O)O[C@@H]2[C@@H](O)[C@H](C)O[C@@H](OC3C4C=COC(O[C@@H]5O[C@H](CO)[C@@H](O)[C@H](O)[C@H]5O)C4C4(CO)OC34)[C@@H]2O)cc1OC (some centres undefined) | -13% (inactive) | –
C=C(C)C1CC(O)C(C)C12CC(O)C1(C)OC1C2O (centres undefined) | 19.1% (inactive) | –
C=C1C(=O)O[C@@H]2[C@H]1CCC(C)=C(CCC(=O)O)[C@@]2(C)O | -18.3% (inactive) | –
O=C(C[C@@H]1C(C(=O)O)=CO[C@@H](O[C@@H]2O[C@H](CO)[C@@H](O)[C@H](O)[C@H]2O)/C1=C\CO)OCCc1ccc(O)cc1 | 1.53% (inactive) | –
C=C(C)C(C)C1OC23CC4(CO2)C(CCC2C5(C)CCC(OC6OCC(O)C(OC7OC(CO)C(O)C(OC8OCC(O)C(O)C8O)C7O)C6OC6OC(CO)C(O)C6O)C(C)(C)C5CCC24C)C3C(C)(O)C1OC(C)=O (centres undefined) | -19.8% (inactive) | –
CC1=C(CO)CC(C(C)C2CCC3C4CC=C5CC(OC6OC(COC7OC(CO)C(O)C(O)C7O)C(O)C(O)C6O)CC(O)C5(C)C4CCC23C)OC1=O (centres undefined) | 3.05% (inactive) | –
CCC[C@@H](NC(=O)N1C(=O)C(CC)(CC)[C@@H]1Oc1ccc(C(=O)N2CCN(C)CC2)cc1)c1ccc2c(c1)OCO2 | -10.5% (inactive) | –
C=C1CC23CC(=O)C4C(CO)(CO)CCCC4(C)C2CCC1C3 (centres undefined) | -3.05% (inactive) | –
COC(=O)C1=COC(OC2OC(CO)C(O)C(O)C2O)C2C(C)C(OC(C)=O)C(OC(=O)c3ccccc3)C12 (centres undefined) | -6.87% (inactive) | –
Cc1ccc(OC[C@H](O)[C@H](C)NC(C)C)c2c1CCC2 | 10.3% (inactive) | –
Nc1nc2c(s1)CCN(Cc1ccc(Cl)cc1)CC2 | 19.1% (inactive) | –
C[C@H](C(=O)NC1CCCC1)N(C(=O)Cn1nnc(-c2ccc3c(c2)OCO3)n1)C1CCCCC1 | 9% (inactive) | –
CNc1nc(Nc2cn(C(C)(C)C#N)nc2C)ncc1C(F)(F)F | -23.2% (inactive) | –
C=C1CC2OC(=O)C(COC)C2C(OC(=O)/C(C)=C\C)CC2(C)OC1=CC2=O (centres undefined) | – | 14.8 µM (active)
CC(NC(=O)C(O)C(C)C)C(=O)NC1C(=O)N(C)CCc2ccccc21 (centres undefined) | 2.39% (inactive) | –
C[C@@H]1O[C@@H](O[C@H]2[C@H](OC(=O)C34CCC5(C)C(=CCC6C7(C)CC(O)C(O[C@@H]8O[C@H](C(=O)O)[C@@H](O)[C@H](O)[C@H]8O)C(C)(C(=O)O)C7CCC65C)C3CC(C)(C)CC4O)O[C@H](C)[C@@H](O)[C@@H]2O)[C@H](O)[C@@H](O[C@@H]2OC[C@](O)(CO)[C@H]2O[C@@H]2O[C@H](CO)[C@@H](O)[C@H](O)[C@H]2O)[C@H]1O (some centres undefined) | 8.4% (inactive) | –
CC(=O)c1ccc(O[C@@H]2O[C@H](CO[C@@H]3OC[C@@H](O)[C@H](O)[C@H]3O)[C@@H](O)[C@H](O)[C@H]2O)cc1 | -12.2% (inactive) | –
CCOC(=O)c1cc(C#N)c(N2CCC(C(=O)NS(=O)(=O)Cc3ccccc3)CC2)nc1C | 5.67% (inactive) | –
C[C@]1(OC(=O)/C=C/c2ccc(O)cc2)C[C@@H](O)[C@]2(O)C=CO[C@@H](O[C@@H]3O[C@H](CO)[C@@H](O)[C@H](O)[C@H]3O)C12 (some centres undefined) | 3.57% (inactive) | –
CC(=O)OC1C(OC(=O)c2ccccc2)C2C(C)(C)CC(=O)CC2(C)C23CCC(C)(C2)C(O)CC13 (centres undefined) | -22.3% (inactive) | –
CC(C)c1ccc(CO)cc1O[C@@H]1O[C@H](CO)[C@@H](O)[C@H](O)[C@H]1O | -11.5% (inactive) | –
O=C(O)CCc1cccc(O[C@@H]2O[C@H](CO)[C@@H](O)[C@H](O)[C@H]2O)c1O | -6.87% (inactive) | –
CO[C@H]1C=C2C(CC[C@H](O[C@@H]3O[C@H](CO)[C@@H](O)[C@@H](O)[C@H]3O)C2(C)C)[C@]2(C)CC[C@]3(C)C([C@H](C)C(O)C(C=C(C)C)O[C@@H]4O[C@H](CO)[C@@H](O)[C@@H](O)[C@H]4O)CC[C@@]3(C)C12 (some centres undefined) | 0.763% (inactive) | –
CCNC1(C(N)=O)CN(c2nc(C)nc3c(-c4ccc(Cl)cc4)c(-c4ccccc4Cl)nn23)C1 | -0.333% (inactive) | –
C=CC1C(O[C@@H]2O[C@H](CO)[C@@H](O)[C@H](O)[C@H]2O)OC=C(C(=O)OC)C1Cc1nccc2c1[nH]c1ccccc12 (some centres undefined) | 19.6% (inactive) | –
